Data reported in the supplement of paper PMC6522484.
± gives the standard deviation of the averaged measurements.

Experiments:
DLD1 [1] = test: cell viability (CellTiter-Glo) relative to plate median (fraction of plate median); higher = more viable cells; details: 5 µM; treatment time 24 h; reporter: 7TFP
Method in brief: (§1)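 Stable lentiviral TCF/Wnt firefly luciferase reporters (7TFP or TCF4/Wnt) were present in the colorectal cancer cell lines used. These cells received library compounds at a final 5 µM for 24 h, and parallel plates were read for firefly luciferase or CellTiterGlo luminescence. Each well was normalised to the plate median, and the value reported is the mean of two independent replicates.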

HCT116 = test: as above; details: 5 µM; treatment time 24 h; reporter: TCF4/Wnt
Method in brief: as §1

SW480 [2] = test: as above; details: 5 µM; treatment time 24 h; reporter: 7TFP
Method in brief: as §1

DLD1 [3] = test: TCF/Wnt firefly luciferase reporter signal relative to plate median (fraction of plate median); higher = higher Wnt reporter signal; details: 5 µM; treatment time 24 h; reporter: 7TFP
Method in brief: as §1

SW480 [4] = test: as above; details: 5 µM; treatment time 24 h; reporter: 7TFP
Method in brief: as §1

Row | SMILES | cell viability (DLD1 [1]) | cell viability (HCT116) | cell viability (SW480 [2]) | TCF/Wnt firefly luciferase reporter signal (DLD1 [3]) | TCF/Wnt firefly luciferase reporter signal (SW480 [4])
1 | Nc1ccn([C@@H]2O[C@H](CO)[C@@H](O)[C@H]2O)c(=O)n1 | 0.977 ± 0.033 | 1.06 ± 0.057 | 1.06 ± 0.028 | 1.16 ± 0.064 | 1.05 ± 0.057
2 | CCn1cc(C(=O)O)c(=O)c2cnc(N3CCNCC3)nc21 | 0.976 ± 0.049 | 0.943 ± 0.12 | 1 ± 0.025 | 0.891 ± 0.21 | 0.98 ± 0.13
3 | CC(=O)O[C@]1(C(C)=O)CC[C@H]2[C@@H]3C=C(Cl)C4=CC(=O)CC[C@]4(C)[C@H]3CC[C@@]21C | 0.905 ± 0.016 | 0.972 ± 0.082 | 1.04 ± 0.042 | 0.9805 ± 0.0064 | 1.06 ± 0.088
4 | CN1CCC[C@@H]1CCO[C@](C)(c1ccccc1)c1ccc(Cl)cc1 | 0.982 ± 0.096 | 0.917 ± 0.018 | 1.05 ± 0.042 | 0.913 ± 0.19 | 0.87 ± 0.041
5 | CC(=O)/C=C\[C@@H]1[C@@]2(C)CCCC(C)(C)C2CC[C@@]1(C)O (stereo not given in full) | 1 ± 0.025 | 1.14 ± 0.05 | 1.055 ± 0.0071 | 1.165 ± 0.0071 | 0.93 ± 0.11
6 | Cc1occc(=O)c1O | 0.962 ± 0.0099 | 0.973 ± 0.039 | 0.936 ± 0.021 | 0.938 ± 0.1 | 0.85 ± 0.042
7 | Oc1cc(O)c2c(c1)O[C@H](c1cc(O)c(O)c(O)c1)[C@H](O)C2 | 0.94 ± 0.059 | 0.897 ± 0.19 | 0.973 ± 0.024 | 0.925 ± 0.024 | 1.07
8 | NC/C=C/C(=O)O | 1.03 ± 0.088 | 1.01 ± 0.095 | 1 ± 0.068 | 0.965 ± 0.079 | 1 ± 0.11
9 | CC(=O)O[C@H]1CC[C@]2(C)C3=CC(=O)[C@@]4(C)C(C[C@@H]5OC6(OCC(C)CC6Br)[C@@H](C)[C@@H]54)C3CC[C@H]2C1 (stereo partly drawn) [3beta-ACETOXY-23-BROMO-ISOALLOSPIROST-9 (11)-ENE-12-ONE] | 1.04 ± 0.042 | 1.11 ± 0.092 | 1.03 ± 0.05 | 1.12 ± 0.099 | 1.1 ± 0.035
10 | CC(C)=CCC[C@@H](C)[C@@H]1CC[C@]2(C)C3=C(CC[C@@]12C)[C@@]1(C)CC[C@H](O)C(C)(C)[C@@H]1CC3 | 1.015 ± 0.0071 | 0.995 ± 0.021 | 0.989 ± 0.016 | 0.918 ± 0.23 | 1.02 ± 0.085
11 | COC(=O)C[C@H]1C(C)(C)C(=O)[C@@H]2CC3=C4CC(=O)O[C@@H](c5ccoc5)[C@]4(C)CC[C@@H]3[C@@]1(C)C2=O | 1.01 ± 0.016 | 1.01 ± 0.014 | 1.035 ± 0.0071 | 0.924 ± 0.0028 | 1.03 ± 0.035
12 | Cc1c(Cl)cccc1Nc1ccccc1C(=O)O | 0.981 ± 0.041 | 1.04 ± 0.014 | 0.914 ± 0.039 | 0.979 ± 0.12 | 0.862 ± 0.022
13 | COc1ccc(-c2cc(=O)c3c(O)c(OC)c(OC)c(OC)c3o2)cc1OC | 1.07 ± 0.085 | 1.19 ± 0.11 | 1.15 ± 0.18 | 0.964 ± 0.065 | 0.967 ± 0.2
14 | C[N+](C)(C)CCCCCC[N+](C)(C)C | 1.01 ± 0.027 | 0.903 ± 0.022 | 0.93 ± 0.072 | 1.09 ± 0.21 | 1.1 ± 0.11
15 | CCCCC[C@H](CC(=O)NO)C(=O)N[C@H](C(=O)N1CCC[C@H]1CO)C(C)C | 0.951 ± 0.0042 | 0.932 ± 0.057 | 0.9655 ± 0.00071 | 1 ± 0.05 | 1.16 ± 0.035
